Our source for the outcome values is PubChem BioAssay.

Each structure is given as a SMILES string. Measured potencies and affinities stand elsewhere. Activity calls are given as the source filed them.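 Rule for the calls: active = a fitted half-maximal concentration no higher than twice the top valid tested dose, with signal falling as cells die; inconclusive = flat curve between -70% and -30%, or poor fit; inactive = the rest, including signal rising instead of falling.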

The experiment is described as follows: viability loss in HeLa cells – cell-based, ATP luminescence, cherry-pick samples, cytotoxicity control, dose response (AID 687004). The conditions noted are these: ATP luminescence (CellTiter-Glo), 48 h; series mostly up to 26 µM.
For the compound `CC(C)CC1(C)N=C(c2ccccc2)C(=S)N1` (stereo not drawn), the outcome was inactive.
The value for `COc1ccc(N2CCN(C(=O)Cc3cccs3)CC2)cc1` was “inactive”; that for `CCCOc1ccc(CNC(=S)NCc2ccc(OC(C)C)cc2)cc1` was “inactive”; that for `O=C(COC(=O)CCC1CCCC1)Nc1nc2c(F)c(F)c(F)cc2s1` was “inactive”.
As to `O=C(NC(=S)Nc1cc(Cl)ccc1N1CCOCC1)c1ccccc1[N+](=O)[O-]`, the result was inactive.
With `S=C(NCc1ccccc1)NCC1COc2ccccc2O1` (stereo not drawn), the result was inactive.
Regarding `COC(=O)C1=C(C)N(Cc2ccc(F)cc2)C(=S)NC1c1ccccc1` (stereo not drawn), the call was inactive.
Take `O=C(NC(=S)NCC1COc2ccccc2O1)c1ccc(Cl)cc1` (stereo not drawn): the outcome was inactive.
For `COc1cccc(NC(=S)N2CCC(Cc3ccccc3)CC2)c1`, the compound was classed as inactive.
As to `Cc1ccc(C(=O)NC(=S)Nc2ccccc2N2CCCC2)cc1[N+](=O)[O-]`, the outcome was inactive.
Turning to `COC(=O)C1=C(C)N(Cc2ccc(F)cc2)C(=S)NC1c1cccc(Br)c1` (stereo not drawn), the outcome was inactive.
For `O=C(C[C@H]1CC[C@@H]2[C@H](COC[C@@H](O)CN2C(=O)c2cnccn2)O1)NCc1ccc(Oc2ccccc2)cc1`, the call was inactive.
`COc1cccc(C(=O)NC(=S)Nc2ccccc2N2CCOCC2)c1`: the compound was called inactive.
